In PubChem BioAssay AID1619 (SRMLSC, 2009):
Screen size: about 220,000 compounds; about 830 (0.38%) were called active.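 Rule for the calls: active = compound inhibiting the enzyme by more than half at any dose during confirmatory dose-response retesting; inconclusive = strong single-dose inhibitors picked by rank but not retested; inactive = the rest.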 A selection follows. Measured potencies and affinities stand elsewhere.

target: Leucine aminopeptidase (Plasmodium falciparum (isolate 3D7)) (UniProt Q8IL11); assay: P. falciparum M17LAP inhibitors, primary screen, biochemical, fluorogenic H-Leu-NHMec substrate, 1536-well (AID 1619); settings: recombinant M17LAP, H-Leu-NHMec fluorogenic kinetic assay; at 30 µM; hits give high values;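 note: plate controls were full reaction with DMSO carrier for no effect and no enzyme background for full effect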
Sequence (Q8IL11 whole entry, looked up): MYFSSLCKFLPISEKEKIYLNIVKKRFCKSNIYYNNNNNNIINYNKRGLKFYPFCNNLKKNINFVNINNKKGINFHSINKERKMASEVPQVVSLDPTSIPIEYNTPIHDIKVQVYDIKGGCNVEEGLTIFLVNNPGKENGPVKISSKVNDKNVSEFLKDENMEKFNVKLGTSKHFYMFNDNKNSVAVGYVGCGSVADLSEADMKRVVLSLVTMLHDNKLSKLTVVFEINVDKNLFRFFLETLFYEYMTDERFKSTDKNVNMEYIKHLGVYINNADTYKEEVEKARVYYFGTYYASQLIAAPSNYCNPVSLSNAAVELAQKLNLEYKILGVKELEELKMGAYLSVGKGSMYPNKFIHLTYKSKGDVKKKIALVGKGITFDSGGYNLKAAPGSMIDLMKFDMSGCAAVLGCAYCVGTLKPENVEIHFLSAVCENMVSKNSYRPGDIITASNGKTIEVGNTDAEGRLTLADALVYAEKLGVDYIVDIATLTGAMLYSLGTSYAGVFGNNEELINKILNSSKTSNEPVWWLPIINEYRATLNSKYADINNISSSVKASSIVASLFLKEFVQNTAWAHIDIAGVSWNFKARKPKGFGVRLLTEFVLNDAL

inhibition, inactive:
Cc1ccccc1/C=N/NC(=O)Cn1nnc(N)n1 -9.27%, COc1ccc2sc(N(CCN(C)C)C(=O)/C=C/c3cccs3)nc2c1 1.07%, CC1=NN(C(=O)CSCc2ccccc2)C(O)(c2ccc(F)cc2)C1 (stereo unspecified) 6.76%, COC(=O)c1c(NC(=O)C2C3CCC(C3)C2C(=O)O)sc2c1CCCCC2 (stereo unspecified) 56.4%, CCOC(=O)c1c(NC(=O)C2CCCCC2C(=O)O)sc2c1CCCCC2 (stereo unspecified) 33.7%, COC(=O)c1c(NC(=O)C2CC2)sc2c1CCCC2 -6.73%, CCOC(=O)c1c(NC(=O)C2C3CCC(O3)C2C(=O)O)sc2c1CCCC2 (stereo unspecified) 14.3%, COc1ccc(NC(=S)N(CCN2CCOCC2)Cc2cc3cc4c(cc3[nH]c2=O)OCCO4)cc1 10.8%, Cc1ccccc1Nc1nnc(SCC(=O)NCc2ccco2)s1 45.1%, Cc1nnc(SCC(=O)NC(=O)NCc2ccco2)s1 -1.14%, CCOc1ccc(S(=O)(=O)c2c(C(=O)c3ccccc3)cnc3cc4c(cc23)OCCO4)cc1 1.82%, O=C(CCS(=O)(=O)Cc1ccccc1F)N1CCc2ccccc2C1 6.01%, COc1ccccc1N1CCN(c2ccc(N3C(=O)CCC3=O)cc2[N+](=O)[O-])CC1 -4.52%, COc1ccc(OCC#CCN2CC(C)OC(C)C2)cc1 (stereo unspecified) -3.27%, O=C(N/N=C\c1ccc(-c2ccc([N+](=O)[O-])cc2)o1)C1COc2ccccc2O1 (stereo unspecified) 1.94%, CC(C)(C)c1ccc2c(c1)OC(C(=O)N/N=C\c1ccc(-c3cccc(C(=O)O)c3)o1)CO2 (stereo unspecified) 7.12%, Nc1nonc1C(=O)N/N=C/c1ccc(-c2cccc(C(=O)O)c2)o1 30.2%, O=C(N/N=C/c1ccc(-c2ccc([N+](=O)[O-])cc2)o1)c1cccnc1 4.87%, CCOP(C)(=O)C1(C(=O)OCc2ccccc2)CC1 (stereo unspecified) -6.01%, COc1cccc(CNc2ccc([N+](=O)[O-])cc2C)c1 6.82%, O=C1/C(=C/c2ccc(N3CCCC3)cc2)NC(=S)N1C1CC1 -10.7%, CC(C)CN1C(=O)/C(=C/c2cccs2)NC1=S 35.9%, O=C(CC1C(=O)NCCN1C(=O)c1ccc(F)cc1)OCc1ccccc1 (stereo unspecified) -6.93%, Cc1ccc(CNC(=O)CN2CCCC(C)C2)cc1 (stereo unspecified) 8.72%, Cc1[nH]nc2c1C(c1ccoc1)C(C#N)=C(N)O2 (stereo unspecified) 21.9%, COc1ccc(-c2[nH]nc3c2C(c2ccoc2)C(C#N)=C(N)O3)cc1 (stereo unspecified) 27.9%, COc1cccc(-c2[nH]nc3c2C(c2ccsc2)C(C#N)=C(N)O3)c1 (stereo unspecified) 35.3%, COc1cc(-c2[nH]nc3c2C(c2ccoc2)C(C#N)=C(N)O3)cc(OC)c1OC (stereo unspecified) 24%, O=C(Nc1nnc(-c2ccccn2)o1)c1ccc(Br)cc1 8.43%, COCC(C)NC(=O)c1cc2cccc([N+](=O)[O-])c2[nH]1 (stereo unspecified) 11.6%, NC(=O)N[C@@H](Cc1c[nH]c2ccccc12)C(=O)OCC(=O)N1CCCCC1 -0.49%, O=C(O/N=C(\c1ccccc1)c1ccncc1)c1ccccc1Cl 3.91%, CC(C)Cn1c2ccccc2c2cc(C(=O)O)ccc21 1.66%, COc1ccc(-c2nc(N)n[nH]2)cc1 2.51%, COc1ccc(-c2csc(N)n2)cc1 -1.01%, Cc1ccc(S(=O)(=O)/N=C(\c2ccccc2)N(C)S(=O)(=O)c2ccc(C)cc2)cc1 -10.3%, Cc1cc(C)cc(NC(=O)C2CCCN(c3nc(C)cc(C)n3)C2)c1 (stereo unspecified) -13.6%, Cc1cccc(NC(=O)C2CCN(c3nc(C)cc(C)n3)CC2)c1 35.1%, Cc1cc(C(F)(F)F)nn1CC(=O)NNC(=S)Nc1cccc(Cl)c1 9.62%, CC1CCC/C(=N\NC(=S)NCc2ccccc2)C1 (stereo unspecified) 9.29%, CCCCOc1ncnc2c1[nH]c1ccc(OC)cc12 -0.91%, COCCOc1cc2ncnc(N3CCC(C(=O)O)CC3)c2cc1OCCOC 5.32%, Cc1cc(/C=C(/C#N)c2nc3ccccc3[nH]2)c(C)n1-c1ccccc1C(=O)O 23%, Cc1cc(/C=C(/C#N)c2nc3ccccc3[nH]2)c(C)n1-c1cccc([N+](=O)[O-])c1 -7.34%, COc1cccc(N2CCN(C(=S)NCCc3ccccc3)CC2)c1 -3.71%, CCOc1ccc(S(=O)(=O)NCCCN2CCOCC2)cc1 -8.49%, Cc1ccc2c(c1)N(C(C)C(=O)NCc1ccccn1)C(=O)CO2 (stereo unspecified) -7.53%, CCc1cc2ccccc2nc1SCC(=O)Nc1cc(C)on1 4.25%, COc1cc(NC(=O)CSc2ccccc2)c(C(=O)O)cc1OC 39.3%, COc1ccccc1NC(=O)CSc1nc2ccccc2cc1Cc1ccccc1 3.65%, O=C(CSc1ncnc2scc(-c3ccccc3)c12)Nc1ccc(C(=O)O)cc1 5.99%, CCc1cc2c(C)ccc(C)c2nc1SCC(=O)Nc1c[nH]c(=O)[nH]c1=O 14.5%, COC(=O)CSc1ncnc2scc(-c3ccccc3)c12 -1.19%, COc1cc(NC(=O)CSc2nccc(C)n2)c(C(=O)O)cc1OC 43.1%, COc1cc(NC(=O)CSc2cc(C)c3cc(C)cc(C)c3n2)c(C(=O)O)cc1OC 15.4%, CCn1c(COc2ccc3c(c2)CCCC3)nnc1SCC(=O)Nc1ccc(C(=O)OC)cc1 5.55%, Cc1ccc(CNC(=O)C2CC(=O)OC23CCCC3)c(C)c1 (stereo unspecified) 6.63%, CN(C)CCNc1c2c(nc3nnnn13)CCCC2 5.48%, O=C(NN=C1CCCC1)C1COc2ccccc2O1 (stereo unspecified) 0.87%, O=C(O)C1CC(=O)N(Cc2ccc3c(c2)OCO3)C1 (stereo unspecified) -0.32%, COC(=O)[C@@]1(Cc2ccc(F)cc2)[C@H]2c3cc(C(=O)N(C)C)n(Cc4c(CO)[nH]cc(C)c4=O)c3C[C@H]2CN1C(=O)c1ccccc1 6.87%
